TDP-43 tox inh = inhibitors of TDP-43 toxicity in yeast; yeast TDP-43 toxicity rescue, BacTiter-Glo growth, 24 h; Potency, µM (doses to about 46.1 µM), hits mostly activators; actives 0.45% (n = 45,000); AID 1347073; active means well fitted activation curve with a large enough effect; further: 0% is about no effect; nearly all actives have a fitted effect of over 55% in size
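TDP-43-expressing yeast, pregrown in raffinose, seeded at OD600 0.02 in galactose medium with compound for 24 hr at 30 deg C. Growth read by BacTiter-Glo luminescence, so rescue of toxicity appears as activation.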
* marks the source's active call; other numbers are inactive results; i = inactive. This is one part of a sample in which hits are shown more often than they occur. Potency means the concentration at half of the fitted maximal effect.

SMILES	TDP-43 tox inh
CCc1cccc(NC(=O)Cn2cc(C(=O)c3ccncc3)c(=O)c3cc(C)c(C)cc32)c1	i
COc1cccc(-c2nc3ccccc3s2)c1O	i
COc1ccc(-c2cc(C(F)(F)F)n3nc(C(=O)O)c(Cl)c3n2)cc1OC	i
O=C(N/N=C/c1ccc(OC(F)F)cc1)C1=COCCO1	i
Cc1ccc(-n2nnnc2SCC(=O)NNC(=O)c2ccc([N+](=O)[O-])cc2)cc1	i
COc1ccc(/C=C(\C#N)C(=O)OCC(=O)Nc2c(C)cccc2C)cc1	i
CCSc1nc2sc3c(c2c(=O)n1-c1ccc(C)cc1)CCCC3	i
O=C(Nc1ccc(-c2cc(C(F)(F)F)nn2-c2ccccc2)cc1)c1cccc(F)c1	i
O=C(O)c1ccc(Cl)cc1Nc1nc2cc(Cl)ccc2o1	i
COc1cccc(C(O)c2nc(-c3ccncc3)cs2)c1 (stereo not given)	i
CN1CCN(S(=O)(=O)c2ccc(Sc3nnnn3-c3ccccc3)c([N+](=O)[O-])c2)CC1	i
O=C(NCC(c1ccco1)S(=O)(=O)c1cccs1)c1ccc(Cl)cc1 (stereo not given)	i
COc1cc(C(=O)NCc2ccc(-c3nc4ccccc4s3)cc2)cc(OC)c1OC	i
Cc1ccc(C)c(CN2C(=O)c3ccccc3S(=O)(=O)c3ccc(C(=O)N4CCCCC4)cc32)c1	i
Cc1cc(C)cc(NC(=O)Cn2cc(C(=O)c3ccncc3)c(=O)c3cc(C)c(C)cc32)c1	i
CCC(=O)Nc1ccc2nc(SCc3ccccc3)sc2c1	i
CCN(Cc1ccccc1)C(=O)COC(=O)c1n[nH]c2ccccc12	i
O/N=C/c1ccccc1Oc1ccc(Cl)cc1	18µM*
O=C(Cc1cccs1)Nc1nc2ccccc2s1	16µM*
NC(=S)N/N=C/c1cccc(/C=N/NC(N)=S)c1	i
Cc1ccc2c(c1)/C(=C/c1ccccc1)C(=O)N2	22µM*
Cc1ccc2c(c1)C(O)(CC(=O)/C=C/C=C/c1ccccc1)C(=O)N2 (stereo not given)	i
CN(Cc1ccc(F)cc1)C(=O)C(c1ccccc1)c1ccccc1	i
CCc1nn(CCCC(=O)NCc2ccc(OC)c(OC)c2)c(=O)c2cc3occc3n12	i
Cc1cccc(C)c1OCc1nc2c3cnn(-c4ccccc4F)c3ncn2n1	i
SMILES	TDP-43 tox inh
CCOc1ccc(CNC(=O)c2cnc(SC)nc2CC)cc1	i
COc1ccccc1OCC(=O)NCCSCc1ccccc1Cl	i
COc1ccc(CC(=O)O/N=C(\N)c2cccc([N+](=O)[O-])c2)cc1	i
CN(Cc1ccc(F)cc1)C(=O)COc1ccccc1-c1ccccc1	25µM*
CCN(CC)CCCNC(=O)CCCn1ncn2c(cc3occc32)c1=O	i
COc1ccc(N2CCN(c3oc(/C=C/c4ccc(F)cc4)nc3C#N)CC2)cc1	i
Cc1cccc(C)c1OCc1nc2c3cnn(-c4ccccc4Br)c3ncn2n1	i
Clc1c(-c2ccccc2)nc2ccccn12	i
CC(C)Cc1csc(NC(=O)c2ccc(F)cc2)c1C(=O)O	i
Cc1cccc(C)c1OCCOC(=O)c1n[nH]c2ccccc12	14µM*
CSc1ccc(CNC(=O)Cc2csc3ccccc23)cc1	i
O=C(Cn1c(=O)c2sccc2n(CC(=O)Nc2ccc(Cl)cc2Cl)c1=O)NCCc1ccccc1	i
COc1ccc(C)cc1NC(=O)NC(C)c1c(-n2cccc2)sc(C)c1C (stereo not given)	i
O=C(CSc1ccc([N+](=O)[O-])cn1)Nc1cc(C(F)(F)F)ccc1N1CCOCC1	13µM*
CC(=O)Nc1sc(NC(=O)c2ccco2)nc1-c1cccs1	i
CCCCC(=O)NCc1ccccc1Cl	i
CC(O)(c1cccc(F)c1)c1nc(-c2cccc(F)c2)cs1 (stereo not given)	i
C/C(=N/NS(=O)(=O)c1ccc(C)cc1)[C@H]1C[C@@H]1c1ccccc1	i
O=C(O)Cc1coc2ccc3ccccc3c12	13µM*
CCCCNC(=O)C1(C)CCCCN1C(=O)c1csnn1 (stereo not given)	i
CC(C)(C)C1CCc2oc3ccc(NS(=O)(=O)c4cc(Cl)ccc4Cl)cc3c2C1 (stereo not given)	i
COc1ccc(NC(=O)c2cccc3c(-c4cccnc4)coc23)cc1	10µM*
COc1ccc(-n2nc([N+](=O)[O-])c(=NCCc3cccc(C)c3)n2O)cc1	13µM*
CCOc1cc(-c2nc3ccccc3s2)ccc1O	22µM*
CCOC(=O)c1c(NC(C)=O)c2c3c(sc2n1Cc1cccc(Cl)c1)CCCC3	i
SMILES	TDP-43 tox inh
CC1CCN(C2CC(=O)N(c3ccccc3)C2=O)CC1 (stereo not given)	i
O=C(c1ccc(Cl)c(S(=O)(=O)N2CCCC2)c1)N1CCN(c2ccccc2F)CC1	i
CC(C)Oc1ccc(C(=O)N(Cc2ccc(N(C)C)cc2)Cc2ccco2)cc1	i
CCCS(=O)(=O)c1nc(S(=O)(=O)c2ccc(C)cc2)c(NCCCOC(C)C)s1	i
CCOc1ccc(CNC(=O)c2cc3oc4ccccc4c3n2C)cc1	i
O=C(c1ccc2c(c1)N(Cc1ccccc1)C(=O)c1ccccc1S2(=O)=O)N1CCN(Cc2ccccc2)CC1	i
COc1ccc(OC)c(NC(=O)C2Cc3ccccc3CN2S(=O)(=O)c2ccc(F)cc2)c1 (stereo not given)	i
CNc1nc(-c2cccc(C(=O)N(C)C)c2)cn2ccnc12	i
O/N=C(/c1ccc(Cl)cc1)C1CC1c1ccccc1 (stereo not given)	11µM*
COc1ccc(NCc2ccc([N+](=O)[O-])s2)c(OC)c1	13µM*
Cc1nc(N2CCCCC2)c2c(C)c(C(=O)Nc3ccccc3C(F)(F)F)sc2n1	18µM*
COc1ccc(Cc2nc3c4cnn(-c5ccccc5F)c4ncn3n2)cc1	i
Cc1ccc(-c2csc3ncnc(NS(=O)(=O)c4ccc(Cl)cc4)c23)cc1	i
Cc1cc(/C=N/NC(N)=S)c(O)c(/C=N/NC(N)=S)c1	i
Cc1cccc(C)c1NC(=O)Cn1nnc(S(=O)(=O)c2ccccc2)c1N	i
CCCSc1ncc(Cl)c(C(=O)Nc2nc3ccc(C)cc3s2)n1	i
CCc1ccc(NC(=O)CN2C(=O)C(c3ccc(C)cc3)=NC23CCCCC3)cc1	i
CN(C)c1ccc(NC(=O)Cn2cc(S(=O)(=O)Cc3ccccc3Cl)c3ccccc32)cc1	i
Cc1ccc(C)c(CN2C(=O)c3ccccc3S(=O)(=O)c3ccc(C(=O)N4CCN(c5ccccc5)CC4)cc32)c1	i
CCOC(=O)c1oc2c(c1C)-c1nn(Cc3ccccc3Cl)cc1CC2	i
O=C(CSCc1ccc(Cl)cc1)Nc1ccccc1O	i
Clc1cccc(COn2c(-c3ccc(Cl)cc3Cl)nc3ncccc32)c1	25µM*
COc1cc(/C=C(\C#N)C(=O)Nc2cccc3ncccc23)cc(OC)c1OC	i
Cc1ccc(-c2nnc3c4ccccc4c(C)nn23)cc1NC(=O)c1ccccc1Cl	i
COc1ccc(-c2[nH]ncc2C(=O)NCc2cccc(Cl)c2)cc1	i
COc1ccc(/C=C/C(=O)O)cc1Cl	11µM*
CN(Cc1ccccc1)c1ccc(C(=O)O)cc1[N+](=O)[O-]	16µM*
CC1Cc2ccccc2N1C(=O)COC(=O)Cn1nnc(-c2ccccc2)n1 (stereo not given)	i
O=C(O)c1nn(CCOc2ccc(Cl)cc2Cl)c(=O)c2ccccc12	i
Cc1cccc(NC(=S)NCCCN2CCOCC2)c1	i

High-throughput results from PubChem.
